Assay results reported in PubChem BioAssay (NCI).
This is part of a sample that, as a whole, favours compounds with a hit. Of some 83,000 tested, about 20% had one in any assay.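 Activity criterion: percent growth below 10, measured after cells in 96-well plates were exposed to a single compound concentration for 48 hours.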 Activity calls are given as the source filed them.

What follows are molecules tested on SW-620 colon (assay: NCI-60 one-dose screen, 48 h (100 = growth as untreated, 0 = no growth, -100 = all killed)). Conditions: 10 µM unless noted.
For `CCNc1cc2c(cc1Br)-c1ccccc1C2=O`, the growth was 98.9% (inactive).
For `Cn1cc(-c2noc(-c3cn(C)c4ncccc34)n2)c2cc(Cl)ccc21`, the growth was 89% (inactive).
In the case of `N#Cc1ccc(-c2ccc(COc3ccc(CC4SC(=O)NC4=O)cc3)cc2)cc1` (configuration not stated), the growth is reported as 80.1% (inactive).
In the case of `O=C(N[C@@H]1CCCc2ccccc21)[C@H](CCC(=O)N1CCN(C2CCCCC2)CC1)N1C(=O)[C@@H](N2C(=O)OC[C@@H]2c2ccccc2)[C@H]1/C=C/c1ccccc1`, the growth is reported as 37.7% (inactive).
`CCOC(=O)/C(C#N)=C(\C)CCc1ccccc1` was tested, and the growth was 103% (inactive).
For `COc1ccc(C(=O)CSc2nccc(Nc3ccc(C(=O)O)cc3)n2)cc1`, the growth was 95.6% (inactive).
`O=C(NCCCCCCCNC(=O)OCc1ccc2c(Cl)cc(Cl)c(O)c2n1)OCc1ccc2c(Cl)cc(Cl)c(O)c2n1` was tested, and the growth was -67.3% (active).
For `CCN(CCO)CCC(=O)c1ccc([N+](=O)[O-])cc1`, the growth was 113% (inactive).
In the case of `CCOC(=O)COc1c(C)cc(SSc2cc(C)c(OCC(=O)OCC)c(C)c2)cc1C`, the growth is reported as 99.5% (inactive).
For `CC(C)C1=NOC(=O)C1=Cc1cn(-c2ccco2)nc1-c1ccccc1`, the growth was 84% (inactive).
With `CCOC(=O)Nc1ccc2c(c1)/C(=N\NC(=S)NC)c1ccccc1-2` the growth was 93.6% (inactive).
With `COc1ccc(/C=C(/C(=O)c2ccc(Cl)cc2)C(=O)C(F)(F)F)cc1` the growth was 101% (inactive).
`O=[N+]([O-])c1cccc(N=NNc2cccc([N+](=O)[O-])c2)c1` was tested, and the growth was 91.7% (inactive).
`COc1ccc2c(c1)c(-c1noc(-c3cn(C)c4ncc(F)cc34)n1)cn2C` was tested, and the growth was 82% (inactive).
With `CCn1cc(-c2ccnc(NCCNS(=O)(=O)c3cccc4ccccc34)c2)c(-c2cccc(O)c2)n1` the growth was 118% (inactive).
For `Cc1ccc(-c2cc(O)c(-c3ccc(C)cc3C)cc2O)c(C)c1`, the growth was 56.5% (inactive).
For `CCc1ccc(-c2ccc(COc3ccc(CC4SC(=O)NC4=O)cc3)cc2)cc1` (configuration not stated), the growth was 80.7% (inactive).
For `CCCn1ccnc1C(O)c1ccc(OCc2ccccc2)c(OC)c1` (configuration not stated), the growth was 98% (inactive).
`O=C(Nc1cc(F)cc2cccnc12)c1cnc(N2CCNCC2)cn1` was tested, and the growth was 40.9% (inactive).
In the case of `O=C(CCCSc1nc(-c2ccccc2)cc(-c2ccccc2)n1)NO`, the growth is reported as 16% (inactive).
In the case of `O=C(CCN1CCCCC1)c1ccc(Cl)cc1`, the growth is reported as 103% (inactive).
`O=C(NCCCNC(=O)OCc1ccc2c(Br)cc(Br)c(O)c2n1)OCc1ccc2c(Br)cc(Br)c(O)c2n1` was tested, and the growth was -44.7% (active).
For `Cc1ccc(N)c(O)c1`, the growth was 92.2% (inactive).
For `COc1cc2c(=O)[nH]c3cc([N+](=O)[O-])ccc3c2cc1[N+](=O)[O-]`, the growth was 35.5% (inactive).
With `C/C=C/C1OC23CCCCC2C(C#N)(C(=N)O3)C1(C#N)C#N` (configuration not stated) the growth was 92.9% (inactive).
In the case of `Cc1ccc(S(=O)(=O)NCCCNc2nccc(-c3c(-c4cccc(F)c4)nc4occn34)n2)cc1`, the growth is reported as 76.8% (inactive).
For `COc1ccc2c(c1)C(C)Cc1c(ncnc1-n1cnc3ccccc31)N2C` (configuration not stated), the growth was 23.8% (inactive).
`Clc1ccccc1/C=N\Nc1ccccn1` was tested, and the growth was 102% (inactive).
For `CC(C)C1=NOC(=O)C1=Cc1cn(-c2ccccc2)nc1-c1cccc([N+](=O)[O-])c1`, the growth was 57.8% (inactive).
In the case of `CC(C)C1=NOC(=O)C1=Cc1cn(-c2cccnc2)nc1-c1ccccc1`, the growth is reported as 88.8% (inactive).
`O=C1COCCN1c1ccc(NCc2cn(Cc3ccccc3)c3ccccc23)cc1` was tested, and the growth was 84.9% (inactive).
With `COc1ccc(N(c2nc(-c3ccc([N+](=O)[O-])cc3)cs2)C(C)C)cc1` the growth was 88.1% (inactive).
`OC(c1ccc(Cl)cc1)(c1ccc(Cl)cc1)C(O)(c1ccc(Cl)cc1)c1ccc(Cl)cc1` was tested, and the growth was 44.4% (inactive).
For `O=C(NCc1ccc(Cn2c(=O)sn(-c3ccccc3)c2=O)cc1)OCc1ccc2c(Br)cc(Br)c(O)c2n1`, the growth was -50.2% (active).
For `O=S(=O)(NCCNc1nccc(-c2c(-c3cccc(F)c3)nc3occn23)n1)c1ccc(C(F)(F)F)cc1`, the growth was 101% (inactive).
For `O=C(Nc1ccc(Cl)c(C(F)(F)F)c1)Nc1ccc(-c2cccnc2)cc1N1CCC(CO)CC1`, the growth was 35.5% (inactive).
`O=C(CCNCc1ccccc1)c1ccccc1` was tested, and the growth was 109% (inactive).

These molecules were tested on MCF7 breast in the same assay as above. Conditions: 10 µM unless noted.
In the case of `CCNc1cc2c(cc1Br)-c1ccccc1C2=O`, the growth is reported as 26.8% (inactive).
For `Cn1cc(-c2noc(-c3cn(C)c4ncccc34)n2)c2cc(Cl)ccc21`, the growth was 62.1% (inactive).
For `N#Cc1ccc(-c2ccc(COc3ccc(CC4SC(=O)NC4=O)cc3)cc2)cc1` (configuration not stated), the growth was 38.1% (inactive).
For `O=C(N[C@@H]1CCCc2ccccc21)[C@H](CCC(=O)N1CCN(C2CCCCC2)CC1)N1C(=O)[C@@H](N2C(=O)OC[C@@H]2c2ccccc2)[C@H]1/C=C/c1ccccc1`, the growth was 16.5% (inactive).
In the case of `CCOC(=O)/C(C#N)=C(\C)CCc1ccccc1`, the growth is reported as 91.9% (inactive).
`COc1ccc(C(=O)CSc2nccc(Nc3ccc(C(=O)O)cc3)n2)cc1` was tested, and the growth was 101% (inactive).
In the case of `O=C(NCCCCCCCNC(=O)OCc1ccc2c(Cl)cc(Cl)c(O)c2n1)OCc1ccc2c(Cl)cc(Cl)c(O)c2n1`, the growth is reported as -30.2% (active).
With `CCN(CCO)CCC(=O)c1ccc([N+](=O)[O-])cc1` the growth was 98.6% (inactive).
For `CCOC(=O)COc1c(C)cc(SSc2cc(C)c(OCC(=O)OCC)c(C)c2)cc1C`, the growth was 92.6% (inactive).
For `CCOC(=O)Nc1ccc2c(c1)/C(=N\NC(=S)NC)c1ccccc1-2`, the growth was 74.6% (inactive).
`COc1ccc(/C=C(/C(=O)c2ccc(Cl)cc2)C(=O)C(F)(F)F)cc1` was tested, and the growth was 77.2% (inactive).
`O=[N+]([O-])c1cccc(N=NNc2cccc([N+](=O)[O-])c2)c1` was tested, and the growth was 65.3% (inactive).
With `COc1ccc2c(c1)c(-c1noc(-c3cn(C)c4ncc(F)cc34)n1)cn2C` the growth was 54.6% (inactive).
In the case of `Cc1ccc(-c2cc(O)c(-c3ccc(C)cc3C)cc2O)c(C)c1`, the growth is reported as 49.2% (inactive).
With `CCc1ccc(-c2ccc(COc3ccc(CC4SC(=O)NC4=O)cc3)cc2)cc1` (configuration not stated) the growth was 59.1% (inactive).
With `CCCn1ccnc1C(O)c1ccc(OCc2ccccc2)c(OC)c1` (configuration not stated) the growth was 85.4% (inactive).
For `O=C(Nc1cc(F)cc2cccnc12)c1cnc(N2CCNCC2)cn1`, the growth was 10.2% (inactive).
`O=C(CCCSc1nc(-c2ccccc2)cc(-c2ccccc2)n1)NO` was tested, and the growth was 9.38% (active).
`O=C(CCN1CCCCC1)c1ccc(Cl)cc1` was tested, and the growth was 91.8% (inactive).
In the case of `O=C(NCCCNC(=O)OCc1ccc2c(Br)cc(Br)c(O)c2n1)OCc1ccc2c(Br)cc(Br)c(O)c2n1`, the growth is reported as -28.1% (active).
In the case of `Cc1ccc(N)c(O)c1`, the growth is reported as 83.5% (inactive).
In the case of `COc1cc2c(=O)[nH]c3cc([N+](=O)[O-])ccc3c2cc1[N+](=O)[O-]`, the growth is reported as 16.5% (inactive).
With `C/C=C/C1OC23CCCCC2C(C#N)(C(=N)O3)C1(C#N)C#N` (configuration not stated) the growth was 86.2% (inactive).
For `COc1ccc2c(c1)C(C)Cc1c(ncnc1-n1cnc3ccccc31)N2C` (configuration not stated), the growth was 18.6% (inactive).
In the case of `Clc1ccccc1/C=N\Nc1ccccn1`, the growth is reported as 28.4% (inactive).
In the case of `O=C1COCCN1c1ccc(NCc2cn(Cc3ccccc3)c3ccccc23)cc1`, the growth is reported as 63.9% (inactive).
With `OC(c1ccc(Cl)cc1)(c1ccc(Cl)cc1)C(O)(c1ccc(Cl)cc1)c1ccc(Cl)cc1` the growth was 49.7% (inactive).
With `O=C(NCc1ccc(Cn2c(=O)sn(-c3ccccc3)c2=O)cc1)OCc1ccc2c(Br)cc(Br)c(O)c2n1` the growth was -29% (active).
With `O=C(Nc1ccc(Cl)c(C(F)(F)F)c1)Nc1ccc(-c2cccnc2)cc1N1CCC(CO)CC1` the growth was 16.2% (inactive).
`O=C(CCNCc1ccccc1)c1ccccc1` was tested, and the growth was 102% (inactive).
